Screen size: about 53,000 compounds; about 900 (1.7%) showed an effect of 50% or more. Shown is part of a subset that was picked to be rich in strong results.
System: Mycobacterium tuberculosis
Assay: Cornell - Phenotypic assay to identify agents that inhibit growth of Mycobacterium tuberculosis
Assay type: functional
Set-up: scale not given: direction of the effect not stated beside the values
Details: 10 mM as filed; unlikely as a test dose

Compound	Percent Effect [%]
CS(=O)(=O)N[C@@H]1CN(C(=O)c2ccccn2)[C@@H]2CCCO[C@@H]21.O=C(O)C(F)(F)F	24.81
Cc1cccc(NC(=O)NC2CCC3(C2)OCCO3)c1Cl (stereo not drawn)	24.64
COCCN1CCO[C@H]2CN(Cc3cc[nH]n3)C[C@H]21.O=C(O)C(F)(F)F.O=C(O)C(F)(F)F	-6.862
Cc1ncsc1-c1cc(C(=O)NCCO)ccn1	0.2276
CN(Cc1ccc(F)cc1)[C@@H]1CN(S(=O)(=O)N(C)C)C[C@H]1O	11.25
c1cc(N2CCOCC(Cc3ccc4[nH]ccc4c3)C2)ncn1 (stereo not drawn)	9.694
CC1CCN(c2ccc(C(=O)N3CCCC3c3ccc[nH]3)cn2)CC1 (stereo not drawn)	84.24
CNC(=O)CN1CCC(CN(C)CCSc2ccccc2)CC1	4.331
CN([C@@H]1CC[C@@H](N2CCCC2)[C@@H]1O)S(=O)(=O)c1ccccc1	24.86
Cc1cc(C(N)=O)ccc1NC(=O)c1nc(N2CCCC2)ncc1Cl	105.8
CCc1cc(N(C)Cc2ccnc(C)c2)n2nc(C)c(C)c2n1	-23.54
CS(=O)(=O)c1ccc(-c2ccccc2C(=O)O)cc1	-4.334
Cc1ccccc1CCCN1CCS(=O)(=O)CC1C (stereo not drawn)	46.6
CCCS(=O)(=O)N1CCCC(c2nc(-c3ccccc3)c[nH]2)C1 (stereo not drawn)	56.46
O=C1NC[C@]2(CC[C@@H](C(=O)N3CCCC(O)C3)CC2)Oc2ccccc21 (stereo partly drawn)	-1.738
CC1c2cccn2CCN1C(=O)CCCc1nc(-c2ccco2)no1 (stereo not drawn)	8.285
CC(C)CCCNC(=O)Nc1ccc(F)c(C(N)=O)c1	-8.199
Cn1nc(Br)c2c(NCCNc3ncccn3)ncnc21	7.21
c1cncc(O[C@H]2COCCN(C3CCC3)C2)c1	18.67
CCN(CC(C)C#N)C(=O)CNc1ccc(C(N)=O)c(C)c1 (stereo not drawn)	7.465
CC(C)Cc1noc(-c2ccc(NCc3noc(C(C)C)n3)nc2)n1	44.87
CN1CCc2nnc(C3CCCN3S(=O)(=O)c3ccc(F)cc3)n2CC1 (stereo not drawn)	59.34
COCCS(=O)(=O)c1ncc(CN(C)CC(C)C)n1Cc1ccccc1	-3.776
CCC(=O)NC(Cc1cc(N(C)C)nc(C2CC2)n1)c1ccccc1 (stereo not drawn)	47.48
COc1cccc(N2CCC(N3C[C@@H](NC(C)=O)[C@H](C(C)C)C3)CC2)c1	34.03

Compound	Percent Effect [%]
CCC1CN(CCCNS(C)(=O)=O)c2ccccc2O1 (stereo not drawn)	99.54
Cn1nnc(NCc2ccc(-c3ccc(Cl)cc3)o2)n1	60.16
CC(Cn1cncn1)NCc1csc2c1CCCC2 (stereo not drawn)	6.492
Cc1nn(C)c2nc(-c3ccccn3)nc(NC[C@@H]3CCCO3)c12	21.74
O=C(O)C(F)(F)F.O=C(c1cocn1)N1C[C@H]2CCC[C@@]2(COc2ccccn2)C1	78.33
O=C(Nc1nc2c(s1)CN(S(=O)(=O)C1CC1)CC2)c1c(F)cccc1F	0.32
Cc1nn(C)c(N(C)C)c1CNCc1ccnc(N2CCOCC2)c1	31.35
CNc1nc2c(s1)C(c1ccccc1Cl)CC(=O)N2 (stereo not drawn)	45.9
Cc1ncsc1C(=O)N1CCC(c2ncncc2-c2ccnc(N)c2)C1 (stereo not drawn)	-0.8467
Cc1ccc(C2(CN3CCN(Cc4cn(C)nc4C)CC3)CC2)cc1.Cl	56.88
CCC(Nc1ccc(CCN2CCOCC2)cc1)C(N)=O (stereo not drawn)	-19.51
COC1CCN(C(=O)Cn2ccc3ccccc32)CC1	2.586
CCc1ccccc1-c1cc(C)nc(N)n1	13.97
COc1c(CNCc2nnc3n2CCCCC3)c(C(C)C)nn1C.Cl	-4.214
Cc1nc(C)n(CC2CN(Cc3cc(C#N)ccc3F)CCO2)n1 (stereo not drawn)	13.34
O=C1CN(C(=O)C2CN(c3ccccc3)CCO2)CCN1 (stereo not drawn)	14.68
CO[C@H]1CN(c2ccccc2)S(=O)(=O)[C@@]12CCN(Cc1ccccc1)C2	6.335
Cc1nn(C(C)C)c2cnn(CC(=O)N3CCSCC3)c12	-7.998
O=C(C1CC1)N1CCCC(C2=Nc3ccccc3S(=O)(=O)N2)C1 (stereo not drawn)	29.99
Cc1cc(O)c(OCC(=O)/N=c2\[nH]c(C)c(C)s2)cn1	27.09
CCn1c(C)nnc1SCCn1cc(-c2nccs2)nn1	-8.266
C=C(C)COc1ccccc1C(=O)NCc1nc(C)cc(=O)[nH]1	11.83
COc1ccc(Cc2c(O)nc(SC)n(-c3ccccc3)c2=O)cc1	-12.72
CCOC(C)c1nc(Cn2cccn2)cs1 (stereo not drawn)	9.263
Cc1ccccc1CN1C[C@@H](C(=O)N2CCCCO2)C[C@H]2OCC[C@H]21.O=C(O)C(F)(F)F	19.61

Compound	Percent Effect [%]
Cc1nc2sccn2c1CN(CCCN(C)C)Cc1ccco1.O=C(O)CC(O)(CC(=O)O)C(=O)O	33.13
CSc1nc(O)c(Cc2ccccc2)c(=O)n1-c1ccccc1	18.81
COc1ccc(C2Nc3cc(Cl)ccc3C3=NCCN32)cc1O (stereo not drawn)	10.02
CN(C)CCN1C(=O)CCC12CCCN(C(=O)c1ccncc1F)C2.O=C(O)C(F)(F)F (stereo not drawn)	-23.79
O=C(CN1CC(c2nc(C3CC3)no2)C1)N1CCOCC1.O=C(O)C(=O)O	59.8
Cc1ccc(OCc2nc(CNCCn3cccn3)cs2)cc1	44.09
CCn1nccc1CN(C)c1[nH]cnc2nc(C)nc1-2	1.62
Cc1nc(CN2C(=O)COC3(CCN(CC4CC4)CC3)C2C)cs1.O=C(O)C(F)(F)F (stereo not drawn)	6.692
COc1ccnc(N2Cc3cnc(C(C)(C)C)nc3C2)n1	15.27
COCCNC(=O)c1c(-n2cnnn2)sc2c1CCCC2	24.57
Cc1ccc(F)cc1S(=O)(=O)Nc1cnc(N2CCCC2)nc1	13.98
COc1ccc(OCc2cc(C(=O)N3CCOCC3)n[nH]2)c(Cl)c1	19.45
CC(C)c1nc(N2CCN3CCCC3C2)c2cnn(C)c2n1 (stereo not drawn)	62.47
CSc1cccc(CNC(=O)[C@H]2CNC[C@@H](C(=O)N3CCOCC3)C2)c1	-25.42
CC(C)CCC(=O)Nc1ccc2oc(=O)n(CCN(C)C)c2c1	-39.6
CN(CC(=O)NCCc1ccccn1)C(=O)c1cccs1	-9.987
CCCn1ncc(-c2ccnc(NC3CCSC3)n2)c1C (stereo not drawn)	-4.809
Cc1ncccc1C(=O)Nc1cccc(C[S+](C)[O-])c1C (stereo not drawn)	11.87
Cc1nc(N(C)C)cc(C2(C)CCNCC2)n1	3.518
COCc1nc(CNc2cccc(-c3nc(C)c(C)o3)c2)cs1	46.4
CO[C@@H]1CCN(c2nnc(C)s2)C[C@@H]1Cc1ccccc1.O=C(O)C(F)(F)F	33.57
Cc1cc2ccccc2n1CCC(=O)N1CCCCC1CCO (stereo not drawn)	105.9
C[C@@H]1CN(c2cccnn2)CC[C@@]1(O)C1CCOCC1	-7.399
NCCc1cccc(CN2CCN(c3cccc(Cl)c3)C(=O)C2)c1	12.48
Cn1nc(CN2CCCCC(N)C2)c2c(Cl)cccc21 (stereo not drawn)	-4.365

Compound	Percent Effect [%]
Cc1ccc(-c2nc(CC(=O)NCC3CCOC3)cs2)o1 (stereo not drawn)	19.26
CCCN(CC(F)(F)F)S(=O)(=O)c1cc(C(N)=O)n(C)c1	-26.73
CCOc1ccc(C(C)Nc2ncnc3c2CCNC3)cc1OCC (stereo not drawn)	51.31
CN(C1CCCCC1)S(=O)(=O)N1CCN(Cc2ccco2)CC1	2.513
CCS(=O)(=O)N1CCc2c(cccc2NC(=O)NCCOC)C1	16.78
COCC(=O)N1C[C@@H](c2cccc(F)c2)[C@H]2[C@H]1CCCCCN2C(C)=O	-30.92
CC(Cn1cccn1)NCc1csc2c1CCCC2 (stereo not drawn)	-0.7044
O=C(c1cnco1)N1CCC(Cc2ccc3ncccc3c2)CC1	9.774
COc1ccc(CNC(=O)Nc2ccc(S(=O)(=O)C(F)F)cc2)cc1	13.14
COCCC(=O)Nc1ccnn1-c1ccccc1	-2.555
O=S(=O)(NCC1COc2ccccc2C1)N1CCCC1 (stereo not drawn)	15.67
O=C(Nc1nc2c(s1)CN(S(=O)(=O)C1CC1)CC2)c1cccc(Cl)c1	52.55
O=C(O)[C@@H]1CN(C(=O)CCCc2ccc(F)cc2)C[C@H]1C1CC1	-11.2
CCNC(=O)C1CCN(c2nccc(C3CCCC3)n2)C1 (stereo not drawn)	13
CCCS(=O)(=O)N1CCN(c2ccnc(N3CCCCC3)n2)CC1	50.94
CC(C)N1CCC(CNCc2c[nH]nc2C(C)(C)C)C1 (stereo not drawn)	7.799
O=C(NCCS(=O)(=O)N1CCN(c2ncccn2)CC1)C1CC1	-28.73
CNc1[nH]nc(N)c1C(=O)Nc1ccc(OC)cc1	-4.193
c1ccc(-c2cc(CN3C[C@@H]4CC[C@H](C3)N(CC3CCC3)C4)on2)cc1	96.75
Cc1nn(C)c(C)c1C1CCCN1CCCc1nc2ccccc2o1 (stereo not drawn)	65.17
CSc1[nH]c(=O)c(C(=O)N2CCCC2C2CCCC2)cc1C#N (stereo not drawn)	65.7
CC(C)C(NC(=O)c1cnc(N2CCOCC2)nc1)c1cccs1 (stereo not drawn)	69.04
COCCn1cncc1CN1CCCC(C)(c2ccccc2)C1 (stereo not drawn)	16.9
